# Data: article PMC4336329 (PLoS ONE, 2015)
# The whole screen tested about 310,000 compounds, of which about 14,000 (4.5%) showed an effect of 50% or more. The effect is printed as a negative number. This excerpt belongs to a sample that is enriched for strong results.
# Biological target: human ether-à-go-go-related gene (hERG) potassium channel (human, UniProt Q12809)
# Test: primary screen, population patch clamp on CHO cells stably expressing hERG; higher = less effect of the substance
# 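Note: peak tail current of the secondary pulse compared with the same well before compound.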
# human ether-à-go-go-related gene (hERG) potassium channel, sequence (Q12809 whole entry, looked up): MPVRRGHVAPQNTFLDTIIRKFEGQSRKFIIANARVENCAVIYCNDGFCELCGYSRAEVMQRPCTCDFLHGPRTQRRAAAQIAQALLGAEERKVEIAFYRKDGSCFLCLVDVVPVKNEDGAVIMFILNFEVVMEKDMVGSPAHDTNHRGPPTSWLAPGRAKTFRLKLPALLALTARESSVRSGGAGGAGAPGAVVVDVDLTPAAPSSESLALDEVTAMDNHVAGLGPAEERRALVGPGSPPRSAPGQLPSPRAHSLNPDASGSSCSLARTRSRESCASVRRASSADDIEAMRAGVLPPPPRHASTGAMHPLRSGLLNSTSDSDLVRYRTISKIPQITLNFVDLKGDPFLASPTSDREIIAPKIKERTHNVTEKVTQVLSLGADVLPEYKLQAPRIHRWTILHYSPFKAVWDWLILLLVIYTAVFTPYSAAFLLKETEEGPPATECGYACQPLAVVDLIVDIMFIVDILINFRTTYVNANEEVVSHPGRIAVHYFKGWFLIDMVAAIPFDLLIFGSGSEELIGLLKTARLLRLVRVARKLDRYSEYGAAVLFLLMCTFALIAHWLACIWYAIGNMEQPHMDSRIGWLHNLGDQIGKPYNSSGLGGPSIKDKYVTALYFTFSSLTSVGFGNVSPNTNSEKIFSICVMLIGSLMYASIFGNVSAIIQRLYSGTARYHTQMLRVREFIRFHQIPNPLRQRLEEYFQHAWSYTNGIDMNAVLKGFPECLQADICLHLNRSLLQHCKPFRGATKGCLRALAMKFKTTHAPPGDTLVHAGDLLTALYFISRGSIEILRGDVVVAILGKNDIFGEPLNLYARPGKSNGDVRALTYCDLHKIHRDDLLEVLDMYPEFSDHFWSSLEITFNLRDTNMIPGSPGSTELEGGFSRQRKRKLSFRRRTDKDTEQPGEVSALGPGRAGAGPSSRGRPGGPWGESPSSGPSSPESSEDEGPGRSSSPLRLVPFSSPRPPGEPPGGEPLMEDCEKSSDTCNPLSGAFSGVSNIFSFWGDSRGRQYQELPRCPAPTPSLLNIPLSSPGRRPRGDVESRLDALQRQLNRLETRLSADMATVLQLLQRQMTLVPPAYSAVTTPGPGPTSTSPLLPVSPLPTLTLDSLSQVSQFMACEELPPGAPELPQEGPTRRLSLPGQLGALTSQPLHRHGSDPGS
row,Compound,"hERG current change (%, negative = inhibition) at 10uM"
1,O=C(NCCc1cccnc1)C1CCC(=O)N(Cc2cccc(C(F)(F)F)c2)C1 (centres unmarked),-8.64%
2,COc1ccc(-c2nn(-c3ccccc3C)cc2CNCc2cccnc2)cc1F,-38.3%
3,CCCCN(C(=O)COc1ccc(C)cc1OC)c1c(N)n(CCC)c(=O)[nH]c1=O,4.7%
4,CC(C)CCN1CCN(Cc2ccc(Oc3ncccn3)cc2)CC1CCO (centres unmarked),-9.21%
5,CC1(C)CNc2cc([N+](=O)[O-])ccc2S1,6.88%
6,Cc1cc(C)c2nc(-c3ccccn3)cc(C(=O)Nc3ccc(S(=O)(=O)Nc4onc(C)c4C)cc3)c2c1,-2.33%
7,CCCCNC(=O)c1ccc2c(c1)ncn2C1CCCC1,-16.7%
8,O=C(CSc1nnc(-c2ccccc2F)o1)N1CCNC1=O,-32.1%
9,CCOCCCn1c(=N)c(S(=O)(=O)c2ccc(C)cc2)cc2c(=O)n3cc(C)ccc3nc21,11.6%
10,CC(C)n1c(SCC(=O)Nc2ccccc2N2CCCCC2)nc2c1c(=O)n(C)c(=O)n2C,-36.7%
11,Cc1cc2cc(CN(Cc3ccc4c(c3)OCO4)C(=O)c3ccco3)c(=O)[nH]c2cc1C,-25%
12,Cc1cc(-c2nn(-c3ccccc3F)cc2CNCCc2cnccn2)c(C)s1,-52.3%
13,CCN1CCC[C@H]1CNC(=O)c1c(O)c(Cl)cc(Cl)c1OC.O=C(O)C(O)C(O)C(=O)O,-13.8%
14,CCCN1CCC(=O)N([C@H](CSc2ccc(OC)cc2)Cc2ccccc2)CC1,-70.5%
15,Cc1ccc2c(c1)NC(=O)C(CC(=O)NCCCN1CCCC1=O)O2 (centres unmarked),16.5%
16,CCCCNC(=S)N(C)/N=C/c1ccccc1F,2.14%
17,O=C(Cn1nnc(-c2ccccc2Cl)n1)N/N=C/c1ccc(-c2cccc(Cl)c2)o1,2.26%
18,CCN(CC)CCn1c2c(c(SCC(=O)Nc3nc4ccc(C)cc4s3)nc1=O)CCC2,-30.4%
19,CCc1nc2c(c(=O)c3ccccc3n2C)c(=O)n1C1CCCCCC1,-1.73%
20,O=C(/C=C/c1ccco1)NCC1COc2ccccc2O1 (centres unmarked),-0.808%
21,N/C(=N\OC(=O)/C=C/c1ccccc1)c1cccnc1,-5.4%
22,CC(NC(=O)c1ccccc1[N+](=O)[O-])C1CC2CCC1C2 (centres unmarked),5.96%

row,Compound,"hERG current change (%, negative = inhibition) at 10uM"
1,CCCC(c1nnnn1Cc1cccs1)N1CCN(C2CCCC2)CC1.Cl (centres unmarked),-29%
2,Nc1c(Cl)cc(C2=NCCn3c2c2ccc(C(F)(F)F)cc2[n+]3[O-])cc1Cl,-26.1%
3,CC(=O)c1ccc2c(c1)C1C(Cl)C(Sc3ccccc3[N+](=O)[O-])CC1C(c1ccccc1)N2 (centres unmarked),15.1%
4,O=C(c1cccc(S(=O)(=O)N2CCOCC2)c1)N(CCO)Cc1ccccc1,-19.8%
5,CC(C)=C1C2CCC1C(C(=O)Nc1sc(C)c(-c3ccc(C(C)C)cc3)c1C(N)=O)C2C(=O)O (centres unmarked),-22.5%
6,CN(C)S(=O)(=O)c1ccc2c(c1)C(CC(=O)O)NC2=O (centres unmarked),6.72%
7,CC(=O)Nc1ccc(S(=O)(=O)N2CCN(CCCOc3ccccc3Cl)CC2)cc1,-49.6%
8,COc1cc2c(-c3ccc(O)cc3)nc3c(c(C)nn3-c3ccccc3)c2cc1OC,11.5%
9,CCCCN(C)CCNC(=O)CN1C(=O)CSc2ccc(S(=O)(=O)N3CCOCC3)cc21,2.2%
10,N#Cc1ccccc1NC(=S)Nc1ccc(F)cc1,16.2%
11,CCN(CC)CCN(C(=O)c1ccc2c(c1)OCCO2)c1nc2ccc(C)cc2s1.Cl,-71.2%
12,CCOc1cc(/C=N/Nc2nc(N3CCCC3)nc(N3CCCC3)n2)ccc1O,-61.4%
13,O=C(CNC(=O)/C(=C\c1ccc(Br)cc1)NC(=O)c1ccccc1)OCc1ccccc1,-59.9%
14,OCCC1CN(Cc2nc(-c3ccccc3)cs2)CCN1C1CCCC1 (centres unmarked),-66.4%
15,CCOc1ccccc1C(=O)NC(C)c1ccc(-n2ccnc2)cc1 (centres unmarked),-57.5%
16,CC1CCCN(CCCCOc2cccc(Br)c2)C1.O=C(O)C(=O)O (centres unmarked),-69%
17,CCCCNC(=O)CSc1nc2cc3c(cc2c(=O)n1Cc1ccco1)OCO3,-10.8%
18,Oc1ccc(-c2cc(-c3ccc(O)cc3)nc(-c3ccccc3)n2)cc1,20.1%
19,CC(C)Cc1nnc(NC(=O)CCC(=O)N2CCN(c3ccc(Cl)cc3)CC2)s1,-3.51%
20,Cc1ccc(-n2c(C)cc(/C=C3\NC(=O)NC3=O)c2C)c(C)c1,-5.9%
21,O=C(Nc1ccc(N2CCN(C(=O)c3ccccc3)CC2)c(Cl)c1)c1ccco1,-29.5%
22,COc1ccc(-c2ccc(NS(=O)(=O)c3cc([N+](=O)[O-])c(C)c([N+](=O)[O-])c3)cc2)nn1,-11.3%
